Shown are actives, neighbours in structure and some others; about 2.4% of the full set was active somewhere.
Nrf2 inh: Nrf2 pathway inhibition; A549 ARE-Fluc reporter, luciferase luminescence, 18-24 h; Potency, µM (top dose mostly 46 µM), inactives show top-dose activity change, negative = inhibition, hits mostly inhibitors; 360,000 compounds, 2.1% hits; AID 504444; also: % is scaled to controls: 0 for no effect and ±100 for the full control effect; nearly all actives have a fitted effect of over 60% in size
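Nrf2 activity is the BugLite luminescence, read 15 min after reagent at room temperature, following CellTiter-Fluor cytotoxicity readout (30 min, 37C). Compound titrations were applied for 18-24 h to 5000 A549 ARE_Fluc cells/well in 5% FBS OPTI-MEM.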
PINK1 modulator: PINK1 expression modulation | PINK1 immunofluorescence, high-content cytometry, 24 h | 410,000 compounds, 0.2% hits | Potency, µM (highest dose often 76.6 µM), without a hit: top-dose activation (PINK1 increase), hits mostly activators; active = well fitted activation curve with a large enough effect; inconclusive = small, poorly fitted or top-dose-only effect; cell line not stated here; also: % of control where 0% means no effect; nearly all actives have a fitted effect of over 65% in size
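PINK1 protein level read as immunofluorescence by microplate cytometer in a fixed, stained stable cell line after 24 h exposure to five compound concentrations, with CCCP as control.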
Nrf2 activator: activators of Nrf2 (ARE) signaling; Potency, µM (highest dose often 46.1 µM), inactives show at the top dose activation, hits mostly activators; 410,000 compounds, 0.31% hits; AREc32 ARE-luciferase reporter (MCF7-derived line), luminescence, 24 h; AID 624171; also: % of control where 0% means no effect; nearly all actives have a fitted effect of over 65% in size
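AREc32_Fluc, 1000 cells/well, OPTI-MEM + 5% FBS, o/n 37 deg C 5% CO2; 23 nL cpd by pin tool, 24 hr; Steady-Glo 30 min RT, luminescence.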
A549 tox: kills or reduces viability of A549 cells in Nrf2 counter-screen. A549 ARE-Fluc cells, CellTiter-Fluor viability, 18-24 h. Potency, µM (series often up to 46 µM), for the others: top-dose activity change, negative = cytotoxicity, most hits filed as inhibitors. 390,000 compounds, 0.16% hits. AID 504648; also: % is scaled to controls: 0 for no effect and ±100 for the full control effect
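A549 ARE-Fluc cells in 5% FBS OPTI-MEM, 5000 cells/well, rested 2 h then exposed to compounds in concentration-response for 18-24 h at 37 °C. Viability by CellTiter-Fluor fluorescence (Ex 405/Em 525) after 30 min; luciferase luminescence (BugLite, 15 min, RT) read afterwards.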
Epigenetic derep: regulators of epigenetic silencing causing reporter derepression in mouse cells. 280,000 compounds, 0.2% hits. AID 1865. murine LDR cells, GFP reporter derepression, 30 h. Potency, µM (doses to about 53.9 µM), inactives show at the top dose GFP activation, hits mostly activators; also: % of control where 0% means no effect; nearly all actives have a fitted effect of over 60% in size
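In this reporter-derepression format, murine cells bearing a silenced integrated CMV-GFP locus incubate with test compound (30 h, 37 C), then are washed and imaged; fluorescent objects of 20–120 um count as induced cells.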
Starred values were filed as active, the others as inactive; u = inconclusive; x = not tested or not shown; ! = a repeat was not active; [ ] = dose if it differs, or a comment. Unless noted, calls follow the shape of the dose curve; as a rule, active = well fitted curve in the direction sought with a large enough effect; inconclusive = small, poorly fitted or top-dose-only effect, or another doubt; inactive = no such curve, though single readings can be large; an effect the other way counts as inactive or inconclusive. Potency is read from the fitted curve at half-maximal effect.

SMILES	Nrf2 inh	PINK1 modulator	Nrf2 activator	A549 tox	Epigenetic derep
Cc1onc(-c2ccccc2Cl)c1C(=O)NCc1ccccc1F	-15.3%	0.9%	0.0%	5.7%	x
N#C/C(=C/c1ccc(N2CCCCCC2)o1)c1cccc(F)c1	x	8.91µM*	12.6µM*	u	u
CCN(C(=O)COC(=O)/C=C/c1ccc(Cl)c(Cl)c1)c1c(N)n(Cc2ccccc2)c(=O)[nH]c1=O	14.6µM*	-0.8%	-0.5%	-13.6%	x
O=C(c1ccc2c(=O)n3c(nc2c1)CCCCC3)N1CCN(c2ccccc2)CC1	-2.8%	1.1%	-0.1%	-4.9%	0.5%
CCCCN1CCC2C=CCC(C(=O)O)C2C1=O (stereo unspecified)	-21.9%	x	x	0.7%	x
CCN(CC)C(=O)c1ccc(/C=C/c2c[nH]c3ccccc23)[n+](C)c1	9.8%	2.7%	-0.1%	u	u
O=C(c1ccc2c(=O)n3c(nc2c1)CCCCC3)N1CCN(c2ccc([N+](=O)[O-])cc2)CC1	23.1µM*	1.9%	-0.3%	u	x
Cc1cccc(OCC(=O)NCCCNC(=O)c2cccnc2)c1	u	-0.5%	-1.0%	3.4%	x
CCOc1c(Cl)cc(/C=N/NC(N)=S)cc1OC	20.6µM*	1.9%	5.8%	5.3%	0.0%
NC(=S)NN=C1c2cc(OCCN3CCOCC3)ccc2-c2ccc(OCCN3CCOCC3)cc21	16.4µM*	-2.9%	-2.0%	16.4µM*	x
O=C(CNC(=O)c1ccc(Cl)cc1)OC(C(=O)Nc1cc(C(F)(F)F)ccc1Cl)c1ccccc1 (stereo unspecified)	4.2%	x	x	u	x
CN(Cc1ccccc1)C(=O)C1CCC(CNS(=O)(=O)c2cccc3cccnc23)CC1 (stereo unspecified)	16.4µM*	-0.5%	5.0%	0.7%	3.3%
CCOc1ccc(C(=O)Nc2nnc(SCC(=O)NCC3CCCO3)s2)cc1 (stereo unspecified)	u	1.7%	-2.2%	6.0%	x
Cc1ccccc1-c1cc(C(=O)Nc2sc(C)c(C)c2C(N)=O)c2ccccc2n1	x	5.8%	3.0%	-21.4%	3.9%
Cc1ccc2nsnc2c1NC(=S)NC(=O)c1ccco1	3.8%	0.0%	6.31µM*	1.8%	-1.1%
Cc1ncc(C[n+]2csc(CCO)c2C)c(N)n1	14.6µM*!	0.4%	0.1%	u	1.1%[16.9 µM]
COc1ccc(CN2CCN(C(=O)C3CCN(S(=O)(=O)c4cccs4)CC3)CC2)c(OC)c1OC	14.6µM*	-2.2%	-0.1%	-3.7%	4.1%
COC(=O)c1c(OCc2cccnc2)cc(=O)n2c1CCN(C(=O)c1c3c(nn1C)CCCC3)CC2	x	-0.2%	x	x	x
CN(C)S(=O)(=O)c1ccc(C(=O)Nc2nnc(-c3cccs3)o2)cc1	u	0.3%	0.7%	-4.3%	-0.5%
Nc1ncc(Br)cc1S(=O)(=O)NCCC(=O)N1CCN(c2ncccn2)CC1	18.4µM*	-2.9%	-0.1%	-16.0%	-0.5%
O=C(c1ccc2c(=O)n3c(nc2c1)CCCCC3)N1CCN(C(c2ccccc2)c2ccccc2)CC1	20.6µM*	5.8%[38.3 µM]	-0.5%	-16.7%	0.1%
COc1ccc(Cn2c(-c3ccc(C)cc3)c[n+]3ccccc23)cc1	0.731µM*	11.3%	3.4%	-16.1%	1.0%
CCn1c(COc2ccc(OC)cc2)nc2ccccc21	2.8%	-0.7%	0.7%	-4.9%	0.9%
Cc1ncc2c(c1CNS(=O)(=O)N(C)C)CCN(C(=O)/C=C/c1ccccc1Cl)C2	x	-0.1%	x	x	x
Cc1sc(NC(=O)CN2CCOCC2)nc1-c1ccc2c(c1)CCN2S(=O)(=O)c1ccccc1	2.59µM*	2.1%[38.3 µM]	3.5%	-12.7%	-0.1%
O=C(NC[C@@H]1CCCN2CCCC[C@H]12)c1cnn(-c2nccc(-c3ccco3)n2)c1C1CC1	x	0.5%	x	x	x
CC1CC(C)CN(S(=O)(=O)c2ccc(C(=O)Nc3nnc(-c4cccs4)o3)cc2)C1 (stereo unspecified)	5.01µM*	1.2%	-0.6%	u	4.1%
COc1cc(-c2cccc(Cl)c2)cc2c1OCCN(C(=O)CCn1ccc(C)n1)C2	x	0.3%	x	x	x

Source: PubChem (National Center for Advancing Translational Sciences (NCATS))
